ATXN2 expr inh: Primary qHTS for Inhibitors of ATXN expression; HEK-293 ATXN2-luciferase reporter, luminescence, 24 h; Potency, µM (top dose mostly 57 µM), inactives show at the top dose activity change, negative = inhibition, usual class: inhibitors; hit rate 0.72% among 360,000; AID 1745845, 2022; further: potency means the concentration at half of the fitted maximal effect; on the % scale 0 is the no-effect control and ±100 the full control effect; nearly all actives have a fitted effect of over 55% in size
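qHTS (up to 57 uM final) was run with 24 h compound exposure of reporter cells at 37 °C. Each well was multiplexed: SteadyGlo luminescence measured ATXN2-luciferase expression after a fluorogenic Gly-Phe-AFC viability readout (25 uM final).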
D3 ag: qHTS of D3 Dopamine Receptor Agonist: qHTS | D(3) dopamine receptor (Homo sapiens), P35462 | hit rate 0.58% among 410,000 | D3R DiscoveRx beta-arrestin cells, luminescence, 90 min | max activation, %; in the data active means max activation above about 30%; further: 0% is about no effect
Target sequence (P35462 whole entry, looked up): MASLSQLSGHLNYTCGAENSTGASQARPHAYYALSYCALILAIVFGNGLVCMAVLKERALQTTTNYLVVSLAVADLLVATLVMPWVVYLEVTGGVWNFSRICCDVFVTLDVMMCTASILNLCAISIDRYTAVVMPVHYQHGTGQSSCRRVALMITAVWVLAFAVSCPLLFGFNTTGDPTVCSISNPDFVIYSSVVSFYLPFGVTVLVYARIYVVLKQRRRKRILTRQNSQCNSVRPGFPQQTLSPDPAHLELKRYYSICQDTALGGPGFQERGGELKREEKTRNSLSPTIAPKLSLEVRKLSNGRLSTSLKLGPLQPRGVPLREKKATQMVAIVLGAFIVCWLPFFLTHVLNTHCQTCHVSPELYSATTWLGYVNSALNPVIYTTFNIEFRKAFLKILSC
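Agonist mode: compounds and dopamine controls were applied to plated cells for 90 min at 37 degrees C after an overnight attachment at 1500 cells/well. Luminescent read-out followed 30 - 60 minutes at room temperature with DiscoveRx detection reagent.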
ATXN viability: Viability Counterscreen for Primary qHTS for Inhibitors of ATXN expression; AID 651635, 2014; Potency, µM (series often up to 56.7 µM), most hits filed as cytotoxic; S2 cells (HEK-293 line with an ATXN2-luciferase reporter) viability, CellTiter-Fluor protease fluorescence, 24 h; hit rate 0.49% among 400,000; further: potency means the concentration at half of the fitted maximal effect; nearly all actives have a fitted effect of over 40% in size
Integrin act MD: qHTS for Activators of Integrin-Mediated Alleviation for Muscular Dystrophy; alpha7betagal myoblasts, beta-gal FDG fluorescence, 48 h; Potency, µM (top dose mostly 38.3 µM), for the others: at the highest dose activation, actives largely listed as activators; hit rate 0.064% among 350,000;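 further: potency means the concentration at half of the fitted maximal effect; 100% = response of the positive control SU9516; nearly all actives have a fitted effect of over 60% in size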
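Alpha7betagal+/- myoblasts (passage 13) were plated 16-24 hr, then exposed to compounds (1:260 dilution of DMSO stock) for 48 hours at 37C. After MPER lysis, β-galactosidase reporter activity was read as FDG fluorescence (ex 480/em 540) after 30 minutes.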
IL-1B inflam inh: qHTS for Inhibitors of Inflammasome Signaling: IL-1-beta AlphaLISA Primary Screen; THP-1 LPS/ATP IL-1B secretion, AlphaLISA, 16 h; stronger effect = lower value; activity change, % at 57.5 µM; hit rate 4.7% among 360,000; AID 743279, 2014; in the data active means activity change below about -50%; inconclusive means mostly about -30% to -49%; further: on the % scale 0 is the no-effect control and ±100 the full control effect
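THP-1 cells pretreated 1 hr with compounds (up to 57.5 uM final), then stimulated with LPS (250 ng/mL final) plus ATP (1.25 mM final); secreted IL-1B measured by AlphaLISA after 16 hr, decreased signal indicating inhibition.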
D3 antag: qHTS of D3 Dopamine Receptor Antagonist: qHTS. hit rate 2.5% among 360,000. D3R cells, DiscoveRx beta-arrestin luminescence, antagonist mode; stronger effect = lower value. AID 652054, 2013. max response, negative = inhibition, %; in the data active means max response below about -50%; inconclusive means no clear call, values can overlap the other calls; further: on the % scale 0 is the no-effect control and ±100 the full control effect
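Cells plated overnight at 1500 cells/well, then exposed to library compounds with dopamine controls for 90 minutes at 37 degrees C. DiscoveRx reagent added for 30–60 minutes at room temperature; luminescence read, quantitative HTS format.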
* marks the source's active call; other numbers are inactive results; i = inactive; ? = inconclusive; / = not tested or not shown; ! = repeats disagree; [ ] = remark or other dose. In the library only some 7% were active in any assay of this set; here they are far more common. Unless noted, the call rests on the fitted dose curve; in most records, active means well fitted curve in the direction sought with a large enough effect; inconclusive means small, poorly fitted or top-dose-only effect, or another doubt; inactive means no such curve, though single readings can be large; an effect the other way counts as inactive or inconclusive.

SMILES | ATXN2 expr inh | D3 ag | ATXN viability | Integrin act MD | IL-1B inflam inh | D3 antag
COc1ccc(NC(=O)CSc2nc3ccccc3nc2Cc2ccc(C)cc2)cc1Cl | -6% | 9 | ? | / | / | /
N=c1n(CCN2CCCCC2)c2ccccc2n1CC(O)COc1ccc(Cl)cc1Cl (stereo not drawn) | / | -18 | / | / | / | /
O=C1CCCC2=C1C1c3ccccc3C(=O)N1c1ccc(C(=O)c3ccccc3)cc1N2 (stereo not drawn) | -25% | -4 | ? | 22% | -71* | ?
Cc1cc(C(C)(C)C)cc(S(=O)(=O)NCC(=O)O)c1C | -6% | -4 | i | 4% | 1 | 29
CCn1nnnc1SCC(=O)c1ccc2c(c1)OCCO2 | 14% | 5 | i | 3% | 14 | 9
S=C(Nc1ccccc1Cl)N(Cc1ccccc1)Cc1ccccn1 | 0% | -1 | i | 29% | -52* | -1
Cc1csc2c(NC3CCN(Cc4ccccc4)CC3)ncnc12 | ? | -21 | i | 0% | -19 | -81*
Cc1nnc(N2CCC(C(=O)NCc3ccc(F)cc3)CC2)c2nn(-c3ccc(Cl)cc3)c(C)c12 | -13% | -6 | i | / | / | /
O=C1CNC(=O)N1CC(O)Cn1c2ccccc2c2ccccc21 (stereo not drawn) | / | 0 | i | -4% | -11 | 20
COCC(C)n1c(=O)sc2ccccc2c1=O (stereo not drawn) | 15% | 15 | i | -24% | 48 | 7
COc1ccc(C(CNC(=O)c2cc3ccccc3cc2O)N2CCOCC2)cc1 (stereo not drawn) | 15% | -19 | i | 14% | -7 | ?
COc1ccc(-c2noc(CCC(=O)N3CCN(c4cccc(Cl)c4)CC3)n2)cc1 | ? | 14 | ? | -5% | 4 | 53
CCN(Cc1ccccc1)S(=O)(=O)c1ccc(C(=O)N(CCCN(C)C)c2nc3cc4c(cc3s2)OCCO4)cc1 | ? | 1 | ? | -63% | -95* | ?
CC(=O)Nc1ccc(N2CCC(C)CC2)c([N+](=O)[O-])c1 | 26% | 7 | i | 1% | -18 | -8
CN(C)c1cc[n+](CC(=O)N2CCCc3ccccc32)cc1 | ? | -25 | i | 2% | 0 | ?
COc1cccc(C(=O)/C=C2\Sc3ccccc3N2C)c1 | ? | 9 | / | ? | -77* | -24
CSc1ccccc1C(=O)C1CCCN(Cc2c(C)n(C)n(-c3ccccc3)c2=O)C1 (stereo not drawn) | -8% | -21 | i | -17% | -4 | 0
O=C(C1=C(O)C(=O)N(Cc2ccco2)C1c1cccc(Cl)c1)c1ccco1 (stereo not drawn) | -11% | 3 | i | 12% | 17 | 2
O=C(Nc1ccccc1)NC1CCN(Cc2ccccc2)CC1 | -4% | / | i | -36% | -28 | /
COc1cc(/C=C(/C#N)c2ccc(C)cc2)ccc1Oc1ccc([N+](=O)[O-])cn1 | -17% | 8 | i | -7% | -69* | 1
CCOC(=O)[C@@H]1[C@H]2COc3ccccc3[C@@H]2N2C(=O)N(c3ccc(Cl)cc3)C(=O)[C@@]12C | 11% | -4 | ? | 17% | -11 | 2
O=C(Nc1cccc(-c2cccc(Cl)c2)c1)C1CCN(Cc2ccc(CO)o2)CC1 | -38% | -20 | i | -69% | -81* | 0
C(=C\c1ccccc1)/CN1CCN(C(CCc2ccccc2)c2nnnn2C2CCCCC2)CC1 (stereo not drawn) | 0% | -20 | ? | / | -22 | -59*
O=C1C2=C(Nc3ccccc3SC2c2ccc(C(F)(F)F)cc2)c2ccccc21 (stereo not drawn) | ? | 0 | / | / | / | /
COc1ccc2c(c1)c(C(=O)CN1CCc3ccccc3C1)c(C)n2C | / | -13 | i | -14% | 1 | ?
SMILES | ATXN2 expr inh | D3 ag | ATXN viability | Integrin act MD | IL-1B inflam inh | D3 antag
Cc1cc(C)c2c(=O)n(CC(=O)NCCCN3CCN(c4ccccc4F)CC3)sc2n1 | ? | 8 | 19µM* | -72% | ? | -70*
O=C(CSc1nncc2ccccc12)Nc1ccc(F)cc1 | 12% | -2 | i | -42% | -84* | -7
Cc1cccc(/C=C/C(=O)c2ccc([N+](=O)[O-])o2)c1 | 10µM* | -6 | 10µM* | -35% | -100* | -58*
CCOc1ccc(N2C(=O)C(Cl)=C(N3CCOCC3)C2=O)cc1 | -3% | -2 | i | -30% | 3 | 4
Cc1ccc2c(c1)[C@@H]1CN(C)CC[C@@H]1N2S(=O)(=O)c1ccc([N+](=O)[O-])cc1 | 2% | -14 | i | -27% | -13 | -107*
OCCN1CCOCCOc2ccccc2OCCOCC1 | / | 6 | ? | 2% | 48 | 13
CC(C)(C)N1C(=O)c2ccc(C(=O)NCc3ccco3)cc2C1=O | 0% | -2 | i | -6% | -58* | -24
COC(=O)c1ccccc1NC(=O)c1nc(S(=O)(=O)Cc2ccccc2)ncc1Cl | / | -1 | ? | -43% | -16 | -77*
Cc1ccc(NC(=O)c2cnc(SCC(=O)NCC3CCCO3)n(C)c2=O)cc1C (stereo not drawn) | ? | -6 | ? | 22% | -98* | 0
COc1ccc(OCC(=O)NC(=O)c2ccccc2OC)c([N+](=O)[O-])c1 | 4% | 0 | i | -8% | 26 | 11
Oc1cc(NCCN2CCOCC2)cc2cccnc12 | 32µM* | / | ? | / | / | /
CC(C)CCNC(=O)Nc1ccc2c(c1)N(C)C(=O)c1ccccc1S2 | ? | -10 | 35µM* | / | / | /
COc1ccc(Cl)cc1NC(=O)N1CCN(C2CCCCC2)CC1 | -5% | -44 | i | 15% | 1 | -57*
O=C(NNc1cc(C(F)(F)F)nc2ccccc12)Nc1cccc(Cl)c1 | -38% | 2 | ? | -1% | -89* | -11
Cc1ccc(Cn2c(=N)n(CC(=O)c3ccccc3)c3ccccc32)cc1 | -7% | -6 | ? | -33% | -82* | 8
COC(=O)c1sc(-c2ccc(Cl)cc2)cc1NC(=O)COCC(=O)O | / | -3 | i | -14% | -21 | -15
CCOC(=O)c1c(-c2ccc(C)o2)csc1NC(=O)COC(=O)c1cccs1 | 1% | 1 | i | 13% | -5 | 0
O=C(NCCN1CCC(n2c(=O)[nH]c3ccccc32)CC1)C(c1ccccc1)c1ccccc1 | -21% | -16 | i | / | -80* | -78*
O=C(CNCc1ccc(Cl)cc1)Nc1ccc(C(=O)N2CCCCCC2)cc1 | -25% | -21 | i | -14% | -14 | -65*
CCN1CCN(C(=O)Cn2ncc3c2-c2ccccc2OC3)CC1 | 4% | -4 | i | 0% | -4 | -1

Screens from PubChem.
